# Laboratory results as given in PubChem BioAssay (EPA / NIEHS).
# Several values for one entry are separate records, joined by “and”; a condition that tells them apart may be missing. Identical values can stand only once. Where a structure was tested more than once in an assay, its records may differ in their call. Activity calls are given as the source filed them. Rule for the calls: active = hit-call score of the fitted dose curve at least 0.9, where 1 is the maximum; inactive = score below 0.9.
# Experiment: APR_HepG2_MitoMembPot_72hr: Apredica 72-hour HepG2 Assay for Mitochondrial Membrane Potential (AID 2282917)
# Conditions: imaging, actives raise or lower the signal
# Description: APR_HepG2_72hr is a cell-based, multiplexed-readout assay that uses HepG2, a human liver cell line, with measurements taken at 72 hours after chemical dosing in a 384-well plate.APR_HepG2_MitoMembPot_72hr is one of 10 assay component(s) measured or calculated from the APR_HepG2_72hr assay. It is designed to make measurements of dye binding, a form of membrane potential reporter, as detected with fluorescence intensity signals by HCS Fluorescent Imaging technology.Data from the assay component APR_HepG2_MitoMembPot_72hr was analyzed into 1 assay endpoint. This assay endpoint, APR_HepG2_MitoMembPot_72hr, was analyzed with bidirectional fitting relative to DMSO as the negative control and baseline of activity. Using a type of membrane potential reporter, gain or loss-of-signal activity can be used to understand changes in the signaling. Furthermore, this assay endpoint can be referred to as a primary readout, because this assay has produced multiple assay endpoints where this one serves a signaling function. To generalize the intended target to other relatable targets, this assay endpoint is annotated to the cell morphology intended target family, where the subfamily is organelle conformation.
# Cells were treated with dimethyl sulfoxide (DMSO) as a solvent control at a final concentration of 0.5% v/v or with compounds in DMSO with a resulting final DMSO concentration of 0.5% v/v. Compound treatment was done at concentrations of 0.39, 0.78, 1.56, 3.12, 6.24, 12.5, 25, 50, 100, and 200 uM in duplicate on each plate. Cells were treated with compounds for 1, 24, or 72 hr. Carbonyl […] m-chloro-phenylhydrazone (CCCP) and taxol were used as positive controls for mitochondrial function and cytoskeletal stability, respectively; DMSO served as the negative control for this experiment. Cells were fixed by the direct addition of 50 uL formaldehyde in Hank's Balanced Salt Solution (HBSS) to a final concentration of 3.7%. After incubation in the fixation medium for 30 min at room temperature (293-298 K), cells were rinsed twice with HBSS and treated with cell permeabilization buffer (16 uL of 0.5% Triton X-100) for 10 min at room temperature (293-298 K) before labeling. For mitochondrial membrane potential and mitochondrial measurements, pre-fixed cells were incubated with 50 uL of MitoTracker Red CMXRos (Invitrogen) at a concentration of 250 nM for 30 min before fixation. In the remaining cases, post-fixed cells were labeled by incubation with a multiplexed mixture of primary antibodies in HBSS for 60 min at room temperature (293-298 K) to detect immunoreactivity of c-Jun (1:500), phospho-histone H3 (1:100), phospho-histone H2A.x (1:200), p53 (1:400), alpha-tubulin (1:200) and Hoechst 33342 (2 ug/mL). Cells were labeled for multiplexed imaging on two separate plates: a) Hoechst 33342, MitoTracker Red, phospho-histone H3, and alpha-tubulin, and b) Hoechst 33342, phospho-histone H2A.x, and c-Jun. A final rinse with HBSS (50 uL) was performed before analysis. The primary and secondary antibodies for the proteins were phospho-histone H3 (rabbit anti-phospho-histone H3 and FITC-donkey anti-rabbit IgG), phospho-histone H2A.x (mouse anti-phospho-histone H2A.x and FITC-donkey anti-mouse IgG), c-Jun (rabbit anti-phospho-c-Jun and Cy3-donkey anti-rabbit IgG), p53 (sheep anti-p53 and Cy5-donkey anti-sheep IgG), alpha-tubulin (mouse anti-alpha-tubulin and Cy5-donkey anti-mouse IgG). These antibodies are available as the CellCiphr HepG2 assay kit (Millipore).Digital images of each well were captured using a Cellomics ArrayScan VTI (Thermo Scientific Cellomics) (0.8 NA objective, 0.63x optical coupler, and XF-93 filter set) at 20x magnification. The images were acquired using the autofocus feature of the ArrayScan instrument, which entails the following steps. First, the camera focuses on channel 1 (Hoechst 33342), where nuclei are identified. Second, a Z offset of 1 um is used for capturing mitochondria (MitoTracker Red). […]
SMILES,outcome,AC50
O=C(NC(=O)c1c(F)cccc1F)Nc1ccc(OC(F)(F)C(F)OC(F)(F)F)c(Cl)c1 (stereo not given),inactive,–
CN1CSC(=S)N(C)C1,inactive,–
CCS(=O)(=O)c1cccnc1S(=O)(=O)NC(=O)Nc1nc(OC)cc(OC)n1,inactive,–
Oc1cc(Cl)ccc1Oc1ccc(Cl)cc1Cl,inactive,35 µM (active)
COC(=O)c1ccccc1CS(=O)(=O)NC(=O)Nc1nc(OC)cc(OC)n1,inactive,–
CC(C)(C)C(O)/C(=C\c1ccc(Cl)cc1Cl)n1cncn1 (stereo not given),inactive,–
CCc1ccc(C(=O)NN(C(=O)c2cc(C)cc(C)c2)C(C)(C)C)cc1,inactive,–
CCCN(CCOc1c(Cl)cc(Cl)cc1Cl)C(=O)n1ccnc1,inactive,–
CNC(=O)/C=C(\C)OP(=O)(OC)OC,inactive,–
COc1cc(OC)nc(NC(=O)NS(=O)(=O)c2cc(NC=O)ccc2C(=O)N(C)C)n1,inactive,–
CC(C)(C)C(O)C(Oc1ccc(Cl)cc1)n1cncn1 (stereo not given),inactive,37.4 µM (active)
O=C(Nc1ccccc1)Nc1cnns1,inactive,–
CNC(=O)Oc1ccccc1OC(C)C,inactive,–
CC(C)OC(=O)Nc1cccc(Cl)c1,inactive,–
Clc1ccccc1-c1nnc(-c2ccccc2Cl)nn1,inactive,–
[2H]C1([2H])[n+]2ccccc2-c2cccc[n+]2C1([2H])[2H],inactive,–
CNC(=O)CSP(=S)(OC)OC,inactive,–
CCCN(CCC)c1c([N+](=O)[O-])cc(C(F)(F)F)cc1[N+](=O)[O-],inactive,–
COP(=S)(OC)Oc1ccc([N+](=O)[O-])cc1,inactive,–

SMILES,outcome,AC50
Oc1ccc(Cl)cc1Cc1ccccc1,inactive,116 µM (active) and 35.4 µM (active) and 66.2 µM (active)
CC1(c2ccc(Oc3ccccc3)cc2)OC(=O)N(Nc2ccccc2)C1=O (stereo not given),inactive,–
CC1(C)C(C=C(Cl)Cl)C1C(=O)OC(C#N)c1ccc(F)c(Oc2ccccc2)c1 (stereo not given),inactive,–
CCOc1nc(NC)nc(NC(=O)NS(=O)(=O)c2ccccc2C(=O)OC)n1,inactive,–
CCC(C)(C)C(=O)OC1=C(c2ccc(Cl)cc2Cl)C(=O)OC12CCCCC2,inactive,–
CCN(CC)C(=O)SCc1ccc(Cl)cc1,inactive,–
COP(=O)(OC)OC=C(Cl)Cl,inactive,–
O=C1c2ccccc2C(=O)N1SC(Cl)(Cl)Cl,–,10.4 µM (active)
Cc1cc(C)nc(NC(=O)NS(=O)(=O)c2ccccc2C(=O)OC2COC2)n1,inactive,–
N#CN,inactive,–
N#Cc1c(Cl)c(Cl)c(Cl)c(C#N)c1Cl,inactive,–
ClC1C(Cl)C(Cl)C(Cl)C(Cl)C1Cl (stereo not given),inactive,–
O=S(=O)(O)C(F)(F)C(F)(F)C(F)(F)C(F)(F)C(F)(F)C(F)(F)C(F)(F)C(F)(F)F,inactive,–
O=S1OCC2C(CO1)C1(Cl)C(Cl)=C(Cl)C2(Cl)C1(Cl)Cl (stereo not given),inactive,–
O=C(O)COc1ccc(Cl)cc1Cl,inactive,–
O=[N+]([O-])/N=C1\NCCN1Cc1ccc(Cl)nc1,inactive,–
C[C@H]1[C@H](c2ccc(Cl)cc2)SC(=O)N1C(=O)NC1CCCCC1,–,100 µM (active)
CC(C)N(C(=O)COc1nnc(C(F)(F)F)s1)c1ccc(F)cc1,inactive,–
